From PubChem BioAssay (NCI)
The panel holds about 79,000 compounds, 15% with a hit somewhere; the sample as a whole holds those more often. Cut-off read from the data, not from the text of the source: active = growth inhibition above about 70%; inactive = the rest. Where a SMILES comes first, the peptide text is derived from it.

Tests used:
[1] = NCI Yeast Anticancer Drug Screen. Data for the rad50 strain (AID 155);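 note: 0% = growth of vehicle-only cultures of the same strain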; settings: S. cerevisiae rad50 strain growth inhibition; at 50.0 µM; hits give high values
In short: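 Readout: growth inhibition relative to vehicle-treated cultures. Compound exposure was carried out in a genetically defined yeast strain deficient in DNA damage repair.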

[2] = NCI Yeast Anticancer Drug Screen. Data for the mec2-1 strain (AID 157); settings: S. cerevisiae mec2-1 strain, at 50.0 µM, hits give high values
In short: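 Cells of the genetically defined mec2-1 yeast strain are incubated with test compound. Inhibition of growth is calculated against vehicle-treated controls.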

[3] = NCI Yeast Anticancer Drug Screen. Data for the sgs1 mgt1 strain (AID 161);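 note: 0% = growth of cultures given vehicle only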; settings: S. cerevisiae sgs1 mgt1 strain, at 50.0 µM, hits give high values
In short: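 Genetically altered yeast, compound exposure, growth inhibition relative to vehicle.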

[4] = NCI Yeast Anticancer Drug Screen. Data for the cln2 rad14 strain (AID 165);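 note: 0% = growth equal to vehicle treated cultures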; settings: S. cerevisiae cln2 rad14 strain, at 50.0 µM, hits give high values
In short: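 The screen exposed genetically defined yeast (cln2 rad14) to test compounds and scored growth inhibition relative to vehicle-treated controls.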

[5] = NCI Yeast Anticancer Drug Screen. Data for the bub3 strain (AID 167); settings: S. cerevisiae bub3 mutant strain, at 50.0 µM, hits give high values
In short: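 Readout: yeast growth inhibition, expressed relative to vehicle-only wells. The test organism is a mutant strain from a panel with lesions in DNA repair or checkpoint genes.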

[6] = NCI Yeast Anticancer Drug Screen. Data for the mlh1 rad18 strain (AID 175); settings: S. cerevisiae mlh1 rad18 strain growth inhibition; at 50.0 µM; hits give high values
In short: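 Compound-treated yeast growth, normalised to vehicle controls. Strain bears defined DNA repair mutations.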

Measured: growth inhibition

CCOC(=O)c1ccc(NN=NCCF)cc1
inactive: [1] 15.8% | [2] 10% | [3] 0.4% | [4] 6.4% | [5] -32.5% | [6] -44.1%

O=c1oc2ncccc2n1Cc1ccc([N+](=O)[O-])cc1
inactive: [1] -14.7% | [2] -22% | [3] 1.25% | [4] 20.8% | [5] -1.15% | [6] 19.6%

CCCCOC(=O)C1CC2OC2CC1C(=O)OCCOCCOC(=O)C1CC2OC2CC1C(=O)OCCCC (stereo unspecified)
inactive: [1] -18.3% | [2] -6.45% | [3] -14.4% | [4] -39.9% | [5] 14.6% | [6] -42.5%

CC(C)CC(NC(=O)C(NC(=O)C(N)C(C)O)C(C)C)C(=O)O (stereo not drawn) (H-Thr-Val-Leu-OH; configuration not given here)
inactive: [1] 5.9% | [2] 3.1% | [3] 3.5% | [4] 5.95% | [5] 4.75% | [6] -1.5%

CN(C)c1cc[n+](-c2c([O-])c3ccccc3n(-c3ccccc3)c2=O)cc1
inactive: [1] 20.1% | [2] 6.1% | [3] 14.2% | [4] 12.7% | [5] 4.8% | [6] 21%

O=C1CSC(c2cccc([N+](=O)[O-])c2)N1c1ccc(-n2c(-c3ccccc3)nc3ccccc3c2=O)cc1 (stereo unspecified)
inactive: [1] -10.8% | [2] -17.1% | [3] 11.9% | [4] -6.8% | [5] 34% | [6] 7.25%

COc1ccc(C(CC(=O)O)c2ccccc2)cc1 (stereo unspecified)
inactive: [1] -31.4% | [2] -42.6% | [3] -2.55% | [4] -14.4% | [5] -29.8% | [6] -28.6%

Cc1cc(=O)[nH]c(=O)n1CCCN(C)CCCn1c(C)cc(=O)[nH]c1=O
inactive: [1] 2.2% | [2] -2.35% | [3] 8.85% | [4] -0.9% | [5] -28.6% | [6] -3.95%

CCCCCCC1OCCO1
inactive: [1] 29.8% | [2] 2.8% | [3] 16.5% | [4] -12.8% | [5] -4.8% | [6] 15.1%

CC(=O)OCCn1c(Cc2ccc(C)cc2)nn(C(C)=O)c1=O
inactive: [1] 16.6% | [2] 5.5% | [3] 11.8% | [4] 3.4% | [5] 5.9% | [6] -0.95%

CCOC(=O)Cc1n[nH]c(=O)c2ccccc12
inactive: [1] -21.6% | [2] 1.4% | [3] 1.2% | [4] -21.4% | [5] -21.8% | [6] -6.95%

COC(=O)C(CC(=O)Nc1ccc(C)cc1)C(=O)C(=O)Nc1c(C(C)C)cccc1C(C)C (stereo unspecified)
inactive: [1] -43.4% | [2] -17.8% | [3] -7.5% | [4] 6.1% | [5] -9.9% | [6] -25.2%

COc1cc(C[S+]2CCCC2)c(SC)cc1C[S+]1CCCC1
inactive: [1] 25.4% | [2] 50% | [3] 40.2% | [4] 27.5% | [5] 24.1% | [6] 23.1%

O=C(C(=O)c1cccs1)c1cccs1
inactive: [1] 3.1% | [2] 9.05% | [3] 34.4% | [4] 6.15% | [5] -17.5% | [6] 22.5%

O=C1c2ccccc2C(=O)c2c1ccc1c2[nH]c2ccccc21
inactive: [1] 2.15% | [2] -4.8% | [3] 3.75% | [4] -67.2% | [5] 0.8% | [6] -4.85%

[N-]=[N+]=NC1OC(=O)C(Cl)=C1N=P(c1ccccc1)(c1ccccc1)c1ccccc1 (stereo unspecified)
inactive: [1] 4.3% | [2] 11.3% | [3] 24.4% | [4] 9.6% | [5] 12.1% | [6] 23%

CNCCSSCCN
inactive: [1] -10.2% | [2] -0.95% | [3] -6.3% | [4] -18.8% | [5] 2.6% | [6] 0.95%

CCN(CC)C1=CC(=O)C(N(CC)CC)=CC1=O
inactive: [1] 1.25% | [2] 0.15% | [3] -7% | [4] -4.5% | [5] 13.1% | [6] 2.35%

O=C1CC[C@@H](NC(=O)Cc2ccccc2)C(=O)N1
inactive: [1] -6.65% | [2] -19.3% | [3] -12.8% | [4] -6.75% | [5] 2.25% | [6] -9.1%

CC(C)C(N)C(=O)Nc1nncs1 (stereo unspecified)
inactive: [1] 11.6% | [2] -2.15% | [3] -8% | [4] -10.1% | [5] -33.6% | [6] -28.6%

N#CC1(N(O)C(=O)Nc2ccccc2)CCCCC1
inactive: [1] 5.55% | [2] -10.3% | [3] -0.4% | [4] -7.05% | [5] 5.8% | [6] -13.1%
